Experimental data as given in PubChem BioAssay (NCATS).
Values joined by “and” are separate entries in the source; they are usually repeats but may differ in a detail not shown here. Identical values can stand only once. Results filed as inconclusive are left out. Active and inactive are the calls of the source. Unless noted, calls follow the shape of the dose curve; as a rule, active = well fitted curve in the direction sought with a large enough effect; inconclusive = small, poorly fitted or top-dose-only effect, or another doubt; inactive = no such curve, though single readings can be large; an effect the other way counts as inactive or inconclusive.

Experiments:
[1] = biological target: Alpha-galactosidase (Coffea arabica) (UniProt Q42656); assay: Counterscreen for Glucocerebrosidase Inhibitors: qHTS Assay for Coffee Bean alpha-Galactosidase at pH 4.5 (AID 957);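 also: series mostly up to about 77 µM; plate controls were enzyme alone for no effect and no enzyme for full effect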
Summary of the method: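 Fluorogenic qHTS at pH 4.5 (citrate buffer with Tween-20): 2 nM enzyme, 80 uM 4-MU-alpha-galactoside substrate, compound titrated 0.7 nM to 77 uM, 20 min room temperature. Glycine/NaOH stop; 4-MU read Ex 365/Em 440; Hill-equation AC50 against no-enzyme and enzyme controls.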

[2] = biological target: Alpha-galactosidase (Coffea arabica) (UniProt Q42656); assay: Counterscreen for Glucocerebrosidase Inhibitors: qHTS Assay for Coffee Bean alpha-Galactosidase at pH 5.9 (AID 998);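 also: plate controls were uninhibited enzyme for no effect and no-enzyme basal signal for full effect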
Summary of the method: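 Enzyme 2 nM + cpd (0.7 nM–77 uM titration) + 4-MU-alpha-Gal 80 uM, pH 5.9 citrate/Tween-20, RT 20 min, NaOH/glycine stop pH 10, fluor 365/440. Normalized to no-enzyme and full-activity controls; Hill-fit AC50.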

[3] = Inducers of the Endoplasmic Reticulum Stress Response (ERSR) in human glioma: Validation (AID 504836); also: 0% is about no effect
Summary of the method: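 Stably transfected U87-MG glioma cells carrying a GRP78-based luciferase sensor; 16 h compound incubation. Luminescence end-point read 10 min after Bright-Glo addition at room temperature.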

[4] = qHTS for Inhibitors of the Functional Ribonucleoprotein Complex (vRNP) of Lassa (LASV) Arenavirus: LASV Primary Screen - GLuc reporter signal (AID 1347082; calls by dose curve; tested in HEK293 reporter line; also: series mostly up to about 57 µM; % is scaled to controls: 0 for no effect and ±100 for the full control effect; nearly all actives have a fitted effect of over 60% in size)
[5] = qHTS for Inhibitors of the Functional Ribonucleoprotein Complex (vRNP) of Lassa (LASV) Arenavirus: Viability assay - alamar blue signal for LASV Primary Screen (AID 1347083; calls by dose curve; tested in HEK293 reporter line; also: series mostly up to about 57 µM; % is scaled to controls: 0 for no effect and ±100 for the full control effect; nearly all actives have a fitted effect of over 80% in size)
[6] = qHTS for Inhibitors of the Functional Ribonucleoprotein Complex (vRNP) of Lymphocytic Choriomeningitis Arenaviruses (LCMV): Viability assay - alamar blue signal for LCMV Primary Screen (AID 1347085; calls by dose curve; tested in HEK293 reporter line; also: series mostly up to about 57 µM; % is scaled to controls: 0 for no effect and ±100 for the full control effect; nearly all actives have a fitted effect of over 80% in size)
[7] = biological target: Nucleoprotein (Lymphocytic choriomeningitis virus (strain Armstrong)) (UniProt P09992); assay: qHTS for Inhibitors of the Functional Ribonucleoprotein Complex (vRNP) of Lymphocytic Choriomeningitis Arenaviruses (LCMV): LCMV Primary Screen - GLuc reporter signal (AID 1347086; calls by dose curve; also: series mostly up to about 57 µM; % is scaled to controls: 0 for no effect and ±100 for the full control effect; nearly all actives have a fitted effect of over 70% in size)
[8] = biological target: Cytochrome P450 3A4 (Homo sapiens) (UniProt P08684); assay: qHTS Assay for Inhibitors and Substrates of Cytochrome P450 3A4 (AID 884); also: series mostly up to about 57 µM; % is scaled to controls: 0 for no effect and ±100 for the full control effect; nearly all actives have a fitted effect of over 50% in size
Summary of the method: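 Luminescent readout of luciferin produced by CYP3A4 (20 nM) dealkylation of Luciferin-PPXE, 25 uM (its KM). NADPH-driven reaction ran 60 min at RT after 10 min compound preincubation; data scaled to 57 uM ketoconazole as 100% inhibition.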

[9] = biological target: Ubiquitin carboxyl-terminal hydrolase 1 (Homo sapiens) (UniProt O94782); assay: Inhibitors of USP1/UAF1: Pilot qHTS (AID 504865);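 also: rhodamine fluorescence freed from ubiquitin-rhodamine substrate followed over time; top concentration of the series differs between compounds; % is scaled to controls: 0 for no effect and ±100 for the full control effect; nearly all actives have a fitted effect of over 35% in size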
Summary of the method: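 1nM USP1/UAF1 + cpd, 15 min RT; start w/ Ub-Rho 150nM final; kinetic FL 480/540 nm, 6 reads q60 s. Buffer 50mM HEPES pH 7.8, 0.5mM EDTA, 1mM TCEP, 0.01% Tween-20, 0.1 mg/ml BSA.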

[10] = biological target: DNA dC->dU-editing enzyme APOBEC-3G (Homo sapiens) (UniProt Q9HC16); assay: qHTS for inhibitors of Vif-A3G interactions: Validation (AID 588379); also: 0% is about no effect
Summary of the method: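 Yellow fluorescence (Ex 488, Em 500-530) of Vif-coexpressing HeLa A3G-eYFP cells, scanned by Acumen cytometer, reports blocked A3G degradation. Cells plated at 700/well overnight at 37 deg C before compound addition, then a further overnight compound incubation at 37 deg C.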

[11] = biological target: Bile acid receptor (Homo sapiens) (UniProt Q96RI1); assay: qHTS assay for small molecule agonists of farnesoid X receptor signaling (AID 588527; calls by dose curve;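 also: series mostly up to about 77 µM; 0% = vehicle basal and 100% = reference agonist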); conditions: HEK293T FXR-UAS-bla, beta-lactamase ratio, 16 h; activation: hits give high values
Summary of the method: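 Read-out: beta-lactamase reporter fluorescence with CCF4 substrate in GeneBLAzer FXR-UAS-bla HEK293T cells, after 16 h compound exposure at 37 C. Response scaled between DMSO basal (0%) and chenodeoxycholic acid at 100 uM (100%).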

[12] = biological target: Peroxisome proliferator-activated receptor delta (Homo sapiens) (UniProt Q03181); assay: qHTS assay for small molecule agonists of peroxisome proliferator-activated receptor delta signaling (AID 588534; calls by dose curve;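 also: 0% = DMSO basal wells and 100% = positive control agonist at 10 µM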)
Summary of the method: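 Agonist-mode beta-lactamase reporter readout (CCF4 dye, 2 h at RT) after 18 h at 37 °C exposure to a titration; Hill-equation fitting gave EC50 and maximal response.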

Sequence of Alpha-galactosidase (Coffea arabica) (Q42656 whole entry, looked up): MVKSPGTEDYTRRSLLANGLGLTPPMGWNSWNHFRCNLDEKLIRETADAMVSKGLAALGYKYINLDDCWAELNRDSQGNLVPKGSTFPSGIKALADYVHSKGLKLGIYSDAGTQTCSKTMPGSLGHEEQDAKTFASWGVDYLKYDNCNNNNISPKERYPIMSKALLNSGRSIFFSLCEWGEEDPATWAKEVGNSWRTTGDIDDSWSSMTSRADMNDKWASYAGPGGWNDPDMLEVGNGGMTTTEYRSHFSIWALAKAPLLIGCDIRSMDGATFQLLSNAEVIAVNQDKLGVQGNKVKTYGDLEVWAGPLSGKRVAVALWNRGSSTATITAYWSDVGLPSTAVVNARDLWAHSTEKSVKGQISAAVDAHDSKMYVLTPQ
Sequence of Nucleoprotein (Lymphocytic choriomeningitis virus (strain Armstrong)) (P09992 whole entry, looked up): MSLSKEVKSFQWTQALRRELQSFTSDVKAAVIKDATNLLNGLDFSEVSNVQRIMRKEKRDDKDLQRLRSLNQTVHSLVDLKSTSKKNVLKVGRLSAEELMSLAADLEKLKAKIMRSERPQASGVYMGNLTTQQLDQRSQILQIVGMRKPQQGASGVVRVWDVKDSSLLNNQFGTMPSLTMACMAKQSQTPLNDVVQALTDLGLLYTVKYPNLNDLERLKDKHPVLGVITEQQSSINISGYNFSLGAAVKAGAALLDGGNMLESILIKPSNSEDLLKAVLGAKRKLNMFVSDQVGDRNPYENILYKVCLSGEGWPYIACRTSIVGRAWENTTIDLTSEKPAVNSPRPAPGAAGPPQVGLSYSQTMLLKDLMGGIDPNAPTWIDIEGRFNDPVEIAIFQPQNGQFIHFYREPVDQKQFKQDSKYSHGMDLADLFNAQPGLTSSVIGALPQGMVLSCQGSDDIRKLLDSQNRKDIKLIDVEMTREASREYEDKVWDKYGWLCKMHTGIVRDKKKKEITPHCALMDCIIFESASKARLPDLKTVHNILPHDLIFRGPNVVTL
Sequence of Bile acid receptor (Homo sapiens) (Q96RI1 whole entry, looked up): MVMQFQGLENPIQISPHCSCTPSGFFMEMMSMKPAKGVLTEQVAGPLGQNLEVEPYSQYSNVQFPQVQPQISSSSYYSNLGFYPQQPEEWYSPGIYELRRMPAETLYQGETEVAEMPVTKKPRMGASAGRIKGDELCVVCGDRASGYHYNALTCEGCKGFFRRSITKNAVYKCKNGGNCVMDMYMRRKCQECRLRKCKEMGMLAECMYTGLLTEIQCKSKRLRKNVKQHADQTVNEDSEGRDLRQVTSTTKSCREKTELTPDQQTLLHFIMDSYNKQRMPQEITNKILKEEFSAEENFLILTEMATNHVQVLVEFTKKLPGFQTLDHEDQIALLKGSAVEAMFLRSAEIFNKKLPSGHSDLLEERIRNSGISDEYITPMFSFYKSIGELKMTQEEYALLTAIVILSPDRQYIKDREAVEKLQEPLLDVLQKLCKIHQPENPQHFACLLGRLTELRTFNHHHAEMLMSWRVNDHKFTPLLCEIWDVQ
Sequence of Peroxisome proliferator-activated receptor delta (Homo sapiens) (Q03181 whole entry, looked up): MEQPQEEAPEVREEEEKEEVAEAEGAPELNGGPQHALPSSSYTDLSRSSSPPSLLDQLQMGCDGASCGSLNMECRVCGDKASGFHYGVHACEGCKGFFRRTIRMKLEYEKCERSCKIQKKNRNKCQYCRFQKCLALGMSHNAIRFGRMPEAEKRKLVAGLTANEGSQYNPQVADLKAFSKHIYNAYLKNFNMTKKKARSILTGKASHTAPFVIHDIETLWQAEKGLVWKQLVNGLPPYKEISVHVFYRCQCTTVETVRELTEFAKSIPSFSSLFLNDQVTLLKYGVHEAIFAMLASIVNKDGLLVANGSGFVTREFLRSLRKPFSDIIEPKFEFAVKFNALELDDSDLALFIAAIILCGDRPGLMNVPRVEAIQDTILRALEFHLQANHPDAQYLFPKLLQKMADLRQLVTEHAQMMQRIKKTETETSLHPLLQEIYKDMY
Sequence of Cytochrome P450 3A4 (Homo sapiens) (P08684 whole entry, looked up): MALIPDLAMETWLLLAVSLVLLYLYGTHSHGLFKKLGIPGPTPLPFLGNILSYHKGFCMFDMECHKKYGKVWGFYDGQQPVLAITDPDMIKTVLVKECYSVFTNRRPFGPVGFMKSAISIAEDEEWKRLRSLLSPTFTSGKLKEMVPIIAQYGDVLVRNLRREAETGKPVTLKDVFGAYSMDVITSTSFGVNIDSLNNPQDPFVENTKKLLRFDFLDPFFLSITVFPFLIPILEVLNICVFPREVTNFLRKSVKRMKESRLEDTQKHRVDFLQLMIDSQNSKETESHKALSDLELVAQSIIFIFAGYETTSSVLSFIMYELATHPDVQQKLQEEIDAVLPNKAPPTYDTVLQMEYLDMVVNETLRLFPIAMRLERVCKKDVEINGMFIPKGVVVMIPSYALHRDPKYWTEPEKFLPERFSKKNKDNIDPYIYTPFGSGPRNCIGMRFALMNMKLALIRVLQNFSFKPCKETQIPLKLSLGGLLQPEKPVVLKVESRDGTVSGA
Sequence of DNA dC->dU-editing enzyme APOBEC-3G (Homo sapiens) (Q9HC16 whole entry, looked up): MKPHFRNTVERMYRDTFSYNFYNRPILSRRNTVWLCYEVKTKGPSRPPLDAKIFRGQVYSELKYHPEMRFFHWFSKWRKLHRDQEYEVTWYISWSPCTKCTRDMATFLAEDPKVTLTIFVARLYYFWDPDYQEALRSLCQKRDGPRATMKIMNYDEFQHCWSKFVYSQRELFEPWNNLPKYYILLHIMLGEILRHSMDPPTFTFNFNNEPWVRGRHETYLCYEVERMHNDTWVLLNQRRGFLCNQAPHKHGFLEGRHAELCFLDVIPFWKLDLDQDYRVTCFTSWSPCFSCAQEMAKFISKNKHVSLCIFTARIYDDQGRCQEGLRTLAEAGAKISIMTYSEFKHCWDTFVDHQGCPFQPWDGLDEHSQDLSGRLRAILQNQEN
Sequence of Ubiquitin carboxyl-terminal hydrolase 1 (Homo sapiens) (O94782 whole entry, looked up): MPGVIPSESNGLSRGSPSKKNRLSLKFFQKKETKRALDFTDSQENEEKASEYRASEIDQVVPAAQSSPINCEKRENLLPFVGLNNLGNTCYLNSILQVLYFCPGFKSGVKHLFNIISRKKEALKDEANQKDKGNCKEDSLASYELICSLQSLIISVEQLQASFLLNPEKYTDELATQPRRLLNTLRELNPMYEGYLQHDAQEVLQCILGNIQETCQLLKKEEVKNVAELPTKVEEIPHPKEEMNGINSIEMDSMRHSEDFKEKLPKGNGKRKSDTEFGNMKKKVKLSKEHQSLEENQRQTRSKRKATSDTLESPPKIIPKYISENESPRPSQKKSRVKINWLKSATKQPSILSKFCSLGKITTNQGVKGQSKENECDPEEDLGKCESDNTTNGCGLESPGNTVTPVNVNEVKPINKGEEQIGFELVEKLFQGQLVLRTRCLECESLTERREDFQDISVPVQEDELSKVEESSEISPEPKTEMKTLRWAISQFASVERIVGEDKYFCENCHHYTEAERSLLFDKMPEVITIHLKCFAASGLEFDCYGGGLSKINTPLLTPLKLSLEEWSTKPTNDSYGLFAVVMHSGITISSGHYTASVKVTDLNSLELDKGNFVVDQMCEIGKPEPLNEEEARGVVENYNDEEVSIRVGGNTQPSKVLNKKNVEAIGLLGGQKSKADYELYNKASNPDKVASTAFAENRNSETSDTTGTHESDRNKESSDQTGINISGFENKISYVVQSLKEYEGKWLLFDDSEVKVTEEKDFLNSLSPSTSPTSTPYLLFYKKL

N=C(N)SCCc1ccc(CCSC(=N)N)cc1
inactive: outcome [1] | outcome [2] | outcome [3] | Potency [4] | Potency [5] | Potency [6] | Potency [7]

Nc1ncnc2c1ncn2C1CCCC1
inactive: outcome [1] | outcome [2] | outcome [3] | Potency [4] | Potency [5] | Potency [6] | Potency [7]

O=CN1CCCCC1C1CC[C@H]2CCCCN2C1 (stereo partly drawn)
inactive: Potency [8] | Potency [9] | Potency [10] | Potency [4] | Potency [5] | Potency [6] | Potency [7]

CN=C(N)NCCC[C@H](N)C(=O)O
inactive: outcome [1] | outcome [2] | outcome [3] | Potency [4] | Potency [5] | Potency [6] | Potency [7]

c1ccc(CN2CCC3(CCCc4ccccc43)CC2)cc1
inactive: outcome [1] | outcome [2] | outcome [3] | Potency [4] | Potency [5] | Potency [6] | Potency [7]

c1ccc2c(c1)ccc1ccccc12
inactive: activation [11] -5.28% and 1.03% | Potency [12] | Potency [4] | Potency [5] | Potency [6] | Potency [7]

CCN1C(=O)C=CC1=O
inactive: outcome [1] | outcome [2] | outcome [3] | Potency [4] | Potency [5] | Potency [6] | Potency [7]
